Hits are enriched below; roughly 7.3% of the tested compounds scored in any of these assays.
FLuc counter = counter-screen for miR-21 project: firefly luciferase inhibitors or activators; P08659; purified FLuc, Km substrates, luminescence inhibition; Potency, µM (doses to about 57.5 µM), without a hit: top-dose activity change, negative = inhibition, most hits filed as inhibitors; 6.9% of 360,000 active;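 note: plate controls were vehicle for no effect and reference inhibitor for full effect; nearly all actives have a fitted effect of over 55% in size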
Target sequence (P08659 whole entry, looked up): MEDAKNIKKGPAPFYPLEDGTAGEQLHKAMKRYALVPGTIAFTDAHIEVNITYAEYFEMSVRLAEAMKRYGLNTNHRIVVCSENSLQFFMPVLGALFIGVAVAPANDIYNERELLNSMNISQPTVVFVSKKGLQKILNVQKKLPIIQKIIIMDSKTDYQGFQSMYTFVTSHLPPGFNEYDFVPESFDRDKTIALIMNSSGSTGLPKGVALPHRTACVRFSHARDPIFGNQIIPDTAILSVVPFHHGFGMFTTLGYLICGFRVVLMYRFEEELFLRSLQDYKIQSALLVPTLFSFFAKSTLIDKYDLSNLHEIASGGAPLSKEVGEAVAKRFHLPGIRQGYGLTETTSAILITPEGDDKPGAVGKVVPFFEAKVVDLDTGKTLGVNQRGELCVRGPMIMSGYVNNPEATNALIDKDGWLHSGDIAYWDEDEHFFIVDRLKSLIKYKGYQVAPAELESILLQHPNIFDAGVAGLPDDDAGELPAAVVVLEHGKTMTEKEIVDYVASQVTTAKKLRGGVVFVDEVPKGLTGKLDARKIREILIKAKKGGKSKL
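Biochemical qHTS of compounds, final roughly 60 µM downward over six points, against 10 nM purified firefly luciferase using Km concentrations of substrates (10 uM D-luciferin, 10 uM ATP) in Tris acetate pH 7.5 buffer; luminescence output.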
NPC1 prom act = activators of NPC1 promoter | 2.4% of 320,000 active | Huh7 NPC1 promoter luciferase reporter, 24 h | Potency, µM (series often up to 9.22 µM), for inactives: at the highest dose activation, most hits filed as activators | AID 485313; note: % of control where 0% means no effect; nearly all actives have a fitted effect of over 60% in size
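Luminescence read-out of NPC1 promoter-driven luciferase in stably transfected Huh7 cells; compounds delivered in DMSO and left 24 h at 37C, 5% CO2, qHTS titration format.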
Rab9 promoter act = activators of Rab9 promoter; Huh7 Rab9 promoter-luciferase reporter, luminescence, 24 h; Potency, µM (top dose mostly 9.22 µM), for inactives: at the top dose activation, negative = inhibition, hits mostly activators; 2.8% of 320,000 active; AID 485297; note: % of control where 0% means no effect; nearly all actives have a fitted effect of over 60% in size
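Stable Rab9-luc Huh7, 1500 cells/well, 2 h settle; cmpd in DMSO, 24 h, 37 °C/5% CO2; luciferase reagent 10 min RT; luminescence.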
SMN2 splice enh = enhancers of SMN2 splice variant expression | HEK293 SMN2-luciferase splicing reporter, luminescence, 30-36 h | Potency, µM (top dose mostly 46.1 µM), for inactives: at the top dose activity change, positive = activation, usual class: activators | 2.8% of 210,000 active; note: % of control where 0% means no effect; nearly all actives have a fitted effect of over 55% in size
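HEK293 cells carry an SMN2 […]–luciferase reporter in which exon 7 inclusion puts luciferase in frame. Cells were plated 10-12 h before compound addition, then incubated 30-36 h at 37C. ONE-Glo luminescence was read; sodium butyrate at 4.5 mM final served as control.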
ELG1 genotoxic = inducers of genotoxicity in HEK293T ELG1-luciferase cells | 1.3% of 330,000 active | Potency, µM (doses to about 46 µM), without a hit: top-dose activity change, positive = activation, hits mostly activators | HEK293T ELG1-luciferase reporter, luminescence, 16 h | AID 504466; note: % of control where 0% means no effect; nearly all actives have a fitted effect of over 60% in size
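Step 1: seed 2,000 HEK293T ELG1-luciferase cells per well. Step 2: add compound or DMSO, incubate 16 hr at 37 °C. Step 3: ONE-Glo, 30 min at room temperature, read luminescence.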
Luc counter = Kinase-Glo luciferase inhibition (counter-screen); 0.28% of 200,000 active; Potency, µM (doses to about 38.3 µM), for inactives: at the highest dose activity change, negative = inhibition, actives largely listed as inhibitors; Q27757; Kinase-Glo luciferase, ATP luminescence, 8 min; note: % is set by controls: 0 for no effect and ±100 for the full control effect; nearly all actives have a fitted effect of over 60% in size
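Kinase-Glo luciferase light output from ATP and luciferin was measured with 10 uM ATP, within the enzyme's linear range. Buffer: 50 mM imidazole pH 7.2, 50 mM KCl, 7 mM MgCl2, 0.01% Tween 20, 0.05% BSA; luminescence read after 8 min at ambient temperature.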
* marks the source's active call; other numbers are inactive results; ? = inconclusive; · = no result shown; [ ] = remark or other dose. Calls come from the whole dose curve; as a rule, active = well fitted curve in the direction sought with a large enough effect; inconclusive = small, poorly fitted or top-dose-only effect, or another doubt; inactive = no such curve, though single readings can be large; an effect the other way counts as inactive or inconclusive. Potency is the fitted concentration of half-maximal effect.

SMILES	FLuc counter	NPC1 prom act	Rab9 promoter act	SMN2 splice enh	ELG1 genotoxic	Luc counter
COc1ccc(Nc2nc(N)nc(CSc3nnc(C)s3)n2)cc1	27µM*	26%	?	22µM*	?	1%
CCCCCOc1ccc(CSc2n[nH]c(C)n2)cc1	-2%	1%	0%	·	-3%	0%
COc1ccc(-c2nc3ccc(C)cn3c2NCc2ccc3c(c2)OCO3)cc1	13µM*	28%	?	-87%	12%	-1%
CCc1c(C)sc2c1CCN(Cc1ccccc1)C2c1ccccc1 (centres undefined)	1%	·	·	·	·	·
CC(=O)Nc1ccc(NC(=O)/C(Cl)=C/c2ccccc2)cc1	11µM*	23%	?	-6%	-1%	1%
CCc1ccccc1Nc1nc(N)nc(CSc2nnnn2C)n1	1%	-1%	21%	21%	10%	10%
Nc1nc(CCl)nc(Nc2ccccc2)n1	?	-36%	-48%	·	-11%	·
C=CCn1c(=S)[nH]c2ccc(Br)cc2c1=O	2%	0%	-4%	-7%	-14%	3%
COc1cccc(-c2cc(C(F)(F)F)n3nc(C(=O)N4CCCCC4c4cccnc4)cc3n2)c1 (centres undefined)	15µM*	-8%	-10%	-49%	-13%	-4%
CCCCOc1ccc(C(=O)Nc2ccc3c(c2)OCO3)cc1	?	22%	?	?	?	-2%
COc1ccccc1CN1CCCC2(CCN(C(=O)c3cnccn3)CC2)C1	·	·	·	-10%	·	-2%
Clc1ccc(Cn2c(/C=C/c3ccco3)nc3ccccc32)cc1	11µM*	?	3.5µM*	95%	14%	-7%
O=C(OCC(=O)N1CCCCCC1)c1ccc(F)cc1F	13µM*	15%	3.5µM*	·	1%	·
COc1ccc(Cn2c(=O)c3cccnc3n(CC(=O)Nc3c(C)cc(C)cc3C)c2=O)cc1	-1%	·	·	3%	·	·
COc1cc(/C=C/c2noc(-c3ccccc3O)n2)ccc1OC(C)=O	12µM*	?	?	·	13µM*	·
COc1ccc(NC(=O)c2ccc(OC(F)F)cc2)cc1Cl	2.7µM*	2µM*	2.5µM*	11µM*	?	-12%
Cc1nc(N)sc1-c1csc(Nc2ccc(Cl)cn2)n1	17µM*	17%	16%	-47%	-1%	-4%
O=C(NCCc1ccc(Cl)cc1)c1cc2ccccn2n1	-18%	3%	17%	·	3%	·
O=c1[nH]c2ccccc2nc1Cc1ccc(Cl)cc1	1%	-3%	-1%	·	4%	·
CCN1CCN(c2ccc(N=Cc3ccc(O)cc3O)cc2)CC1	17µM*	1%	-5%	-9%	0%	-1%
CCOc1c(Br)cc(/C=N\NC(=O)c2ccccc2)cc1OC	5.4µM*	-2%	-3%	7%	-8%	0%
O=c1c2ccccc2[nH]c2ccc(O)cc12	?	4%	6%	·	?	·
Cc1nnsc1C(=O)N/N=C/c1ccccc1	-6%	1%	-2%	19%	1%	-5%
C#CCn1c(=O)cc(C)c2ccccc21	2%	-2%	0%	-8%	5%	-2%
COc1cc(OC)cc(C(=O)Nc2ccccc2N2CCOCC2)c1	2%	-1%	4%	-24%	0%	-4%
SMILES	FLuc counter	NPC1 prom act	Rab9 promoter act	SMN2 splice enh	ELG1 genotoxic	Luc counter
CC(=O)CSc1cc(C)nc2c(-c3ccccc3)c(C)nn12	-1%	-2%	-8%	·	5%	·
COC(=O)/C(=C\C=C\c1ccccc1)NC(=O)c1ccccc1	?	-4%	5%	-7%	-6%	-3%
Cc1ccc(C(=O)Nc2nnc(NC(=S)Nc3ccccc3)s2)cc1	19µM*	24%	26%	·	7%	·
Cc1nn2c(=O)cc(COC(=O)c3ccc(NC(=O)c4cccs4)cc3)nc2s1	-3%	·	·	·	·	·
Cc1nn(-c2ccccc2)c(C)c1/C=N/NC(=O)CSc1nnc(SCc2ccccc2Cl)s1	6.7µM*	?	26%	?	1%	-21%
Nc1nnc(-c2ccc(Cl)cc2)s1	?	19%	11%	-15%	?	-1%
Cc1ccc2nc(-c3cccc(NC(=O)c4cccc5ccccc45)c3)oc2c1	2.1µM*	·	·	-9%	·	·
Cc1ccsc1C(=O)OCC(=O)NCCC1=CCCCC1	12µM*	22%	22%	20%	?	2%
CC(C)(C)C1CCc2c(sc3nc(SCC(=O)O)nc(N)c23)C1 (centres undefined)	2.4µM*	18%	11%	·	?	·
COc1ccc(C(=O)Cn2nnc(-c3cccs3)n2)cc1	9.5µM*	?	2.8µM*	-6%	3%	-2%
COCCN=C1OC(=O)N2C(=O)C3=C4C(C[C@H]5C(=O)N(CC(=O)OC)C(=O)[C@H]5[C@H]4[C@@]12Cc1ccccc1)[C@H]1C(=O)N(CC(=O)OC)C(=O)[C@H]1[C@H]3C (some centres undefined)	·	·	·	-3%	·	2%
CC(C)(C)c1ccc(-c2nc3cc(NC(=O)c4cc5ccccc5o4)ccc3o2)cc1	?	·	·	4%	·	·
CCOc1ccc(N=Nc2c(=O)[nH]n3c(C)cc(C)nc23)cc1	-19%	4%	5%	-6%	3%	-25%
CCOC(=O)C1=C(Cc2ccc(Cl)cc2)C(=O)c2ccccc2C1=O	21µM*	6%	-10%	-26%	-6%	-9%
O=C(O)c1ccc(N2CCCCC2)cc1O	15µM*	16%	1%	·	6%	·
COc1cc(OC)c(N(C)C(=O)Cn2ncc3c([nH]c4ccccc43)c2=O)cc1Cl	1%	·	·	·	·	·
O=C(Cn1c(=O)n(-c2ccc(Cl)cc2)c(=O)c2sc3ccccc3c21)NC1CCCCC1	1%	·	·	4%	·	·
COc1ccc2c(Sc3ccccc3)c(C(=O)NCc3cc(Br)ccc3OC)[nH]c2c1	-8%	·	·	·	·	·
N#C/C(=C(/O)COc1ccc(Cl)cc1)c1nc2ccccc2s1	24µM*	4%	-2%	-15%	-10%	-1%
